FAK blocker: FAK kinase inhibitors, primary screen, biochemical | biochemical FAK kinase activity assay | hit rate 0.84% among 97,000 | inhibition, %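 (tested at 7 µM)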 | Focal adhesion kinase 1 (Homo sapiens), Q05397; in the data active = inhibition above about 19%
ERa coact pot: enhancers of ERα–SRC-1 coactivator binding, primary screen, biochemical, TR-FRET, ERα LBD, low estradiol | Estrogen receptor (Homo sapiens), P03372 | AID 639, 2007 | coactivator binding (% of control), % at 25.6 µM | hit rate 1.3% among 86,000 | TR-FRET ERalpha-LBD/SRC-Cy5 coactivator binding, 2 h; 100 = basal binding, no effect; in the data active = activity above about 200%;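 also: binding measured in presence of low estradiol as agonist stimulus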
ERb coact inh: inhibitors of ERβ-SRC1 coactivator interaction, primary screen, biochemical, TR-FRET, ERβ LBD, SRC-1 peptide; TR-FRET ER-beta LBD / SRC1-Cy5 peptide binding; receptor agonist-loaded with 1 µM estradiol; inhibition, % at 25.6 µM; hit rate 1.3% among 86,000; AID 633, 2007;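 active = compounds whose percent inhibition of the receptor-coactivator binding signal exceeds about 50% in the single-dose screen, limit read from the data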
ERa coact inh: ERα–SRC-1 coactivator interaction inhibitors, primary screen, biochemical, TR-FRET, ERα LBD, estradiol-bound; TR-FRET ER-alpha LBD / SRC-1 peptide; hit rate 1.7% among 86,000; Estrogen receptor (Homo sapiens), P03372; AID 629, 2007; inhibition, % at 25.6 µM; in the data active = inhibition above about 50%
Smad3 inh: Smad3/FoxH1 peptide binding inhibitors, primary screen, biochemical, TR-FRET; Mothers against decapentaplegic homolog 3 (Homo sapiens), P84022; TR-FRET Smad3/Dy647-FoxH1 peptide binding, europium anti-His; inhibition, % at 25 µM; hit rate 0.29% among 88,000; AID 630, 2007;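 active = compounds that reduce the energy-transfer binding signal between the protein and its labelled peptide by more than half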
Hits are given with their value; n = inactive; x = not tested or not shown; [ ] = dose if it differs, or a comment. Only some compounds are listed: those with a hit (about 3.3% of all), similar ones and a draw of the others.

SMILES	FAK blocker	ERa coact pot	ERb coact inh	ERa coact inh	Smad3 inh
Cc1cccc2cc(C(c3nnnn3C(C)(C)C)N(Cc3ccco3)CC3CCCO3)c(=O)[nH]c12 (stereo not given)	n	n	66[fluorescence artefact?]	57	n
O=C(Nc1cccc(C(F)(F)F)c1)c1ccc2nc(-c3ccco3)c(-c3ccco3)nc2c1	n	n	81.5[fluorescence artefact?]	84.3[fluorescence artefact?]	n
O=C(O)C(=Cc1ccc(-c2ccccc2)cc1)C(=O)O	x	x	x	x	n
Nc1ccc(C(=O)C[C@H](N)C(=O)O)cc1O	x	x	x	x	n
Cc1noc(C)c1C(=O)N1CCN(Cc2ccccc2)CC1	n	n	n	n	n
COc1ccc(C(=O)Nc2ccc(NC(=O)c3cnccn3)cn2)cc1	n	x	x	x	x
Cc1cccc(C(=O)NNC(=O)c2cc3cc4ccccc4nc3s2)c1	n	x	x	x	x
COc1ccc(OC)c(NC(=O)C2CCCN2C(=O)C2CCC(C)CC2)c1 (stereo not given)	n	n	n	91[fluorescence artefact?]	n
O=C1[C@@H]2[C@H](C(=O)N1CN1CCOCC1)[C@H]1[C@@H]3C=C[C@@H]([C@@H]4C(=O)N(CN5CCOCC5)C(=O)[C@@H]34)[C@@H]21	x	x	x	x	n
CCOC(=O)N1CCN(S(=O)(=O)c2ccc(C(=O)Nc3nc4ccc(F)cc4s3)cc2)CC1	n	377	n	n	n
CCOC(=O)CCC(NC(=O)c1ccc(NCN2C(=O)CCC2=O)cc1)C(=O)OCC (stereo not given)	n	n	54	n	n
COc1cccc(-n2nnnc2SCC(=O)Nc2ccc(C(C)=O)cc2)c1	n	332	n	n	n
Cc1nn(C)c(C)c1CN(C)C(=O)c1cc2n(n1)C(C(F)(F)F)CC(c1cccs1)N2 (stereo not given)	n	n	n	n	54.4[fluorescence artefact?]
O=C1C=C(Nc2nc(C(=O)O)cc(=O)[nH]2)c2ccccc2C1=O	x	x	x	x	n
NS(=O)(=O)c1ccc(NCc2cnc3ccccc3c2)cc1	x	x	x	x	102
O=C(O)c1ccc(Nc2ccnc3cc(Cl)ccc23)cc1O	x	x	x	x	n
c1ccc2c(c1)nnn2CN1CCOCC1	x	x	x	x	n
CCCCSc1nc(SCC(=O)NCc2ccco2)c2c3c(sc2n1)COC(C)(CC)C3 (stereo not given)	n	x	x	x	x
CN(Cc1ccccc1)C(=O)CSc1nc2ccccc2c(=O)n1Cc1ccco1	n	n	n	n	n
Cc1ccc2[nH]c(=S)cc(C)c2c1	n	n	59.8[fluorescence artefact?]	n	n
N#C[C@H]1CN[C@H](N)N[C@@H]1N	x	x	x	x	n
CN(C)CCNC(=O)c1ccccc1-c1ccccc1	n	n	n	n	n
O=C(c1ccccc1)[C@H](Nc1ccc2ccccc2c1)c1ccccc1	x	x	x	x	n
Cc1cccc(-c2cc3nc(-c4ccccc4)cc(N4CCC5(CC4)OCCO5)n3n2)c1	n	n	n	n	n
COC(=O)Cn1c(=O)cnc2ccccc21	x	n	n	n	n
SMILES	FAK blocker	ERa coact pot	ERb coact inh	ERa coact inh	Smad3 inh
CC(NC(=O)Cn1c(=O)oc2cc(S(=O)(=O)N3CCCC3)ccc21)c1ccccc1 (stereo not given)	n	n	n	n	n
Cc1cc(C)cc(NC(=O)Cn2c(=O)oc3cc(S(=O)(=O)N4CCC(C)CC4)ccc32)c1	n	n	54[fluorescence artefact?]	89[fluorescence artefact?]	n
CC(C)(C)c1cc(C(c2cccnc2)N2CCN(CCO)CC2)cc(C(C)(C)C)c1O (stereo not given)	n	n	n	n	n
COc1ccc(CNC(=O)c2cc3c(=O)n4ccccc4nc3n(Cc3cccnc3)c2=N)cc1	n	n	n	78[fluorescence artefact?]	n
COc1ccc(OC)c(NC(=O)CCN2CCN(Cc3ccccc3)CC2)c1	n	n	n	n	n
Cn1c2ccccc2c2cc(C(=O)OCC(=O)N3CC(=O)Nc4ccccc43)sc21	n	670.2[fluorescence artefact?]	n	n	n
c1ccc(CN2CCC3(CC2)SSC2(CCN(Cc4ccccc4)CC2)SS3)cc1	x	x	x	x	n
O=C(Nc1cccc2c1CCCC2)C1CCCN(S(=O)(=O)c2cccc3nonc23)C1 (stereo not given)	n	n	n	n	n
CCN(CC)c1nc(N)c2c(N)nc3c(c2c1C#N)CC(c1ccccc1)O3 (stereo not given)	n	n	n	n	n
COc1cccc(-c2cc(C(=O)Nc3cc(C)on3)no2)c1	n	428.1[fluorescence artefact?]	n	n	n
Cc1[nH]c2ccc(-c3nnc(SCC(=O)c4ccccc4F)o3)cc2c1C	n	n	n	70	n
OCCN1CCN(C(c2cccs2)c2ccc3cccnc3c2O)CC1 (stereo not given)	n	n	64.0[fluorescence artefact?]	68.6[fluorescence artefact?]	n
Cc1c(-c2ccc(F)cc2)nc(N)c(C#N)c1-c1cccs1	n	n	n	n	n
COc1cccc(-c2noc(-c3cccnc3)n2)c1	n	n	n	n	n
COc1ccc(C)cc1NC(=O)Nc1ccc(Br)cn1	n	243	n	n	n
COc1cc2c3c(c1)/C(=C1/SC(NC(C)=O)=NC1=O)C(=O)N3C(C)(C)C=C2C	n	n	54.1	77.0[fluorescence artefact?]	n
COC(=O)c1cc(OC)c(OC)cc1NC(=O)c1ccc(Br)o1	n	n	n	57	n
COC(=O)C1CCN(C(=O)Cc2ccc(Br)cc2)CC1	n	n	66[fluorescence artefact?]	55[fluorescence artefact?]	n
CCS(=O)(=O)N1CCC(C(=O)N2CCc3ccccc3C2)CC1	n	245.1[fluorescence artefact?]	n	n	n
Cc1ccc(CCN2CC(C(=O)NCCN3CCCCCC3)CC2=O)cc1 (stereo not given)	n	n	n	n	n
CN(C1CCCCC1)S(=O)(=O)c1ccc(S(=O)(=O)N2CCN(CCC#N)CC2)cc1	n	n	54	n	n
CCOc1cccc(-c2nnc3sc(-c4cc(OC)c(OC)c(OC)c4)nn23)c1	x	n	n	73	n
COc1nc(-c2ccccc2)ccc1-c1noc(-c2ccco2)n1	n	229	n	n	n
COc1ccc(CN2C(=O)C(O)(CC(=O)c3ccc4c(c3)OCO4)c3ccccc32)cc1OC (stereo not given)	n	n	n	n	75.1
CCCSc1nc2c(cnn2-c2ccc(C)c(C)c2)c(=O)[nH]1	n	244[fluorescence artefact?]	54[fluorescence artefact?]	50[fluorescence artefact?]	n
SMILES	FAK blocker	ERa coact pot	ERb coact inh	ERa coact inh	Smad3 inh
O=c1c2c(nc3cc(-c4ccccc4)[nH]n13)CCC2	n	n	n	n	n
COC(=O)c1cccc(COC(=O)CNC(=O)c2ccco2)c1	n	x	x	x	x
N#Cc1ccsc1NC(=O)CN1CCCCCC1	n	x	x	x	x
CCOC(=O)N1CCN(C(=O)COc2ccc(S(=O)(=O)NC(C)C)cc2)CC1	x	n	n	n	n
O=C(c1cnccn1)N1CCc2ccccc21	x	n	97[fluorescence artefact?]	79[fluorescence artefact?]	n
Oc1ccccc1-c1nc(N2CCCC2)c2ccccc2n1	n	217[fluorescence artefact?]	56[fluorescence artefact?]	56[fluorescence artefact?]	55[fluorescence artefact?]
CC(NC(=O)CSc1nnc(-c2cc3cc(Cl)ccc3o2)n1C)c1ccccc1 (stereo not given)	n	n	n	n	n
